In PubChem BioAssay (NCI):
The panel holds about 83,000 compounds, 20% with a hit somewhere; the sample as a whole holds those more often.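 A percent growth of 40 corresponds to 60% growth inhibition; 0 means no net growth; -100 means all cells died. Active threshold: below 10.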 Activity calls are given as the source filed them.

What was measured:
Assay in all cases: NCI-60 one-dose screen, 48 h (100 = growth as untreated, 0 = no growth, -100 = all killed)
Conditions in all cases: 10 µM unless noted
NCI-H23 lung = system: NCI-H23 lung
NCI-H226 lung = system: NCI-H226 lung
NCI-H322M lung = system: NCI-H322M lung
HOP-62 NSCLC = system: HOP-62 NSCLC
NCI-H460 lung = system: NCI-H460 lung
HOP-92 NSCLC = system: HOP-92 NSCLC
NCI-H522 lung = system: NCI-H522 lung
A549/ATCC NSCLC = system: A549/ATCC NSCLC
786-0 renal = system: 786-0 renal
COLO 205 colon = system: COLO 205 colon

Measured: growth

CC(=O)c1ccc(NC(=O)COc2ccc(C3SCC(=O)N3c3ccc(Br)cc3)cc2)cc1 (stereo not given)
inactive: NCI-H23 lung 95.1% | NCI-H226 lung 93% | NCI-H322M lung 99.1% | HOP-62 NSCLC 93.5% | NCI-H460 lung 108% | HOP-92 NSCLC 84.4% | NCI-H522 lung 84.8% | A549/ATCC NSCLC 93.9% | 786-0 renal 104% | COLO 205 colon 104%

C/C(=C(/C)C1CC1CCN(C(=O)c1ccccn1)S(=O)(=O)c1ccc(C)cc1)C1CCCCC1 (stereo not given)
inactive: NCI-H23 lung 84.2% | NCI-H226 lung 97% | NCI-H322M lung 105% | HOP-62 NSCLC 102% | NCI-H460 lung 100% | HOP-92 NSCLC 104% | NCI-H522 lung 85.1% | A549/ATCC NSCLC 97% | 786-0 renal 95.5% | COLO 205 colon 108%

C[C@H]1[C@H](C)CC[C@]2(COC(=O)c3cccnc3)CC[C@]3(C)C(=CC[C@@H]4[C@@]5(C)CCCNC(C)(C)[C@@H]5CC[C@]43C)[C@H]12
inactive: NCI-H23 lung 70% | NCI-H226 lung 78.1% | NCI-H322M lung 88.3% | HOP-62 NSCLC 99.8% | NCI-H460 lung 65.1% | HOP-92 NSCLC 67.5% | NCI-H522 lung 82.9% | A549/ATCC NSCLC 78.6% | 786-0 renal 70.7% | COLO 205 colon 43.9%

Cc1ccc(Cc2cnc(NC(=O)/C(C#N)=C/c3ccc(-c4ccc(Cl)cc4)o3)s2)cc1
inactive: NCI-H23 lung 91.3% | NCI-H226 lung 117% | NCI-H322M lung 84.9% | HOP-62 NSCLC 101% | NCI-H460 lung 83.8% | HOP-92 NSCLC 66.9% | NCI-H522 lung 96.9% | A549/ATCC NSCLC 103% | 786-0 renal 99.9% | COLO 205 colon 93.8%

CC1CCN(S(=O)(=O)c2ncsc2-c2ccccc2)CC1
inactive: NCI-H23 lung 92.9% | NCI-H226 lung 99.9% | NCI-H322M lung 98.6% | HOP-62 NSCLC 85.3% | NCI-H460 lung 91.5% | HOP-92 NSCLC 116% | NCI-H522 lung 98.5% | A549/ATCC NSCLC 93.1% | 786-0 renal 30.8% | COLO 205 colon 112%

CC(c1ccccc1)N1C(=O)/C(=C/c2csc(C#N)n2)SC1=S (stereo not given)
inactive: NCI-H23 lung 101% | NCI-H226 lung 97% | NCI-H322M lung 99.8% | HOP-62 NSCLC 103% | NCI-H460 lung 106% | HOP-92 NSCLC 85.5% | NCI-H522 lung 75.4% | A549/ATCC NSCLC 95.8% | 786-0 renal 91% | COLO 205 colon 91.8%

NC(=S)N/N=C(/C=C/c1cn(-c2ccccc2)nc1-c1ccc(Cl)cc1)c1cc2ccccc2oc1=O
inactive: NCI-H23 lung 46.5% | NCI-H226 lung 62.2% | NCI-H322M lung 60% | HOP-62 NSCLC 43% | NCI-H460 lung 18.3% | HOP-92 NSCLC 70.2% | NCI-H522 lung 46.9% | A549/ATCC NSCLC 41.4% | 786-0 renal 58.1% | COLO 205 colon 38.1%

O=C(Nc1ccc(F)cc1)c1cc(-c2ccc(F)cc2F)ccc1O
inactive: HOP-62 NSCLC 12% | A549/ATCC NSCLC 30.6% | 786-0 renal 15.5% | COLO 205 colon 96.4%
active: NCI-H23 lung 1.86% | NCI-H226 lung 5.87% | NCI-H322M lung 9.89% | NCI-H460 lung 4.82% | HOP-92 NSCLC -26.6% | NCI-H522 lung -4.42%

CCOC(=O)c1ccc(N/C=C/C(=O)c2ccccc2)cc1
inactive: NCI-H23 lung 103% | NCI-H226 lung 105% | NCI-H322M lung 97% | HOP-62 NSCLC 111% | NCI-H460 lung 104% | HOP-92 NSCLC 124% | NCI-H522 lung 94.8% | A549/ATCC NSCLC 101% | 786-0 renal 94% | COLO 205 colon 101%

O=[N+]([O-])c1ccc(-c2nnc(SCc3ccc(O)c4ncccc34)n2-c2ccccc2)cc1
active: NCI-H460 lung 5.75% | HOP-92 NSCLC -24.4% | NCI-H522 lung 9.93%
inactive: NCI-H23 lung 13.7% | NCI-H226 lung 87.3% | NCI-H322M lung 41.7% | HOP-62 NSCLC 23.2% | A549/ATCC NSCLC 22.4% | 786-0 renal 30.8% | COLO 205 colon 110%

O=C(CN1C(=O)S/C(=C\c2ccccc2)C1=O)Nc1ccc(C(=O)/C=C/c2cc3ccccc3nc2Cl)cc1
inactive: NCI-H23 lung 59.3% | NCI-H226 lung 92.2% | NCI-H322M lung 92.2% | HOP-62 NSCLC 87.6% | NCI-H460 lung 88.3% | HOP-92 NSCLC 87.9% | NCI-H522 lung 73.3% | A549/ATCC NSCLC 88.6% | 786-0 renal 94.8% | COLO 205 colon 103%

CCN(CC)Cc1c(-c2cccc(OC(F)(F)F)c2)[nH]c2ccc(N3CCCC3)cc2c1=O
inactive: NCI-H23 lung 92.9% | NCI-H226 lung 96.1% | NCI-H322M lung 87.3% | HOP-62 NSCLC 103% | NCI-H460 lung 97.5% | HOP-92 NSCLC 86.2% | NCI-H522 lung 87.5% | A549/ATCC NSCLC 99% | 786-0 renal 98.6% | COLO 205 colon 103%

CCCCSc1nnc(-c2ccc(-c3ccc(Cl)cc3)nc2C)o1
inactive: NCI-H23 lung 95% | NCI-H226 lung 95.9% | NCI-H322M lung 103% | HOP-62 NSCLC 108% | NCI-H460 lung 101% | HOP-92 NSCLC 93.4% | NCI-H522 lung 98% | A549/ATCC NSCLC 102% | 786-0 renal 96.9% | COLO 205 colon 101%

COc1ccc(S(=O)(=O)NCCCNc2nccc(-n3cnc4ccccc43)n2)cc1
inactive: NCI-H23 lung 91.9% | NCI-H226 lung 73.2% | NCI-H322M lung 104% | HOP-62 NSCLC 94.9% | NCI-H460 lung 97.3% | HOP-92 NSCLC 75.8% | NCI-H522 lung 81.1% | A549/ATCC NSCLC 106% | 786-0 renal 95.9% | COLO 205 colon 108%

C=CCn1c(SCC(=O)Nc2cccc(C(=O)/C=C/c3ccc(OC)c(OC)c3)c2)nc2ccccc2c1=O
inactive: NCI-H23 lung 93.2% | NCI-H226 lung 83.7% | NCI-H322M lung 87.8% | HOP-62 NSCLC 103% | NCI-H460 lung 91.7% | HOP-92 NSCLC 84.6% | NCI-H522 lung 83.6% | A549/ATCC NSCLC 89.1% | 786-0 renal 100% | COLO 205 colon 116%

Cc1cc(-c2ccc3nc(N)sc3c2)nc2ccc3[nH]ncc3c12
active: NCI-H522 lung 6.95%
inactive: NCI-H23 lung 39.4% | NCI-H226 lung 53% | NCI-H322M lung 67.1% | HOP-62 NSCLC 31.6% | NCI-H460 lung 14% | HOP-92 NSCLC 36.2% | A549/ATCC NSCLC 45.4% | 786-0 renal 64.8% | COLO 205 colon 12.5%

CNC(=O)c1cc(Oc2ccc3nc(NC(=O)c4cccc(C(F)(F)F)c4)sc3c2)ccn1
inactive: NCI-H23 lung 101% | NCI-H226 lung 104% | NCI-H322M lung 103% | HOP-62 NSCLC 117% | NCI-H460 lung 103% | HOP-92 NSCLC 110% | NCI-H522 lung 98.9% | A549/ATCC NSCLC 101% | 786-0 renal 97.2% | COLO 205 colon 112%

COc1ccc(/C=C/C(=O)c2nnn(-c3ccc(C(=O)O)cc3)c2C)cc1OC
inactive: NCI-H23 lung 105% | NCI-H226 lung 100% | NCI-H322M lung 91.3% | HOP-62 NSCLC 107% | NCI-H460 lung 107% | HOP-92 NSCLC 102% | NCI-H522 lung 88.4% | A549/ATCC NSCLC 97.5% | 786-0 renal 98.4% | COLO 205 colon 109%

C[C@@H]1C[C@H]2C(=O)OCC(NC(=O)[C@H](Cc3cc(F)cc(F)c3)NC(=O)Nc3ccc(Cl)cc3F)C(=O)N3CCC[C@H]3C(=O)N3CCCC[C@H]3C(=O)N[C@@H](C)C(=O)N2C1 (stereo not given in full)
inactive: NCI-H23 lung 37.9% | NCI-H322M lung 48.3% | HOP-62 NSCLC 39.1% | NCI-H460 lung 14.8% | NCI-H522 lung 17.2% | A549/ATCC NSCLC 25.1% | 786-0 renal 33.6%
active: NCI-H226 lung -4.62% | HOP-92 NSCLC 9.65% | COLO 205 colon -9.71%

CN1CCN(c2ccc(C(=O)/C=C/c3ccc(Cl)c(C(F)(F)F)c3)cc2)CC1
inactive: NCI-H23 lung 81.5% | NCI-H226 lung 86% | NCI-H322M lung 78.8% | HOP-62 NSCLC 88.9% | NCI-H460 lung 88% | HOP-92 NSCLC 41.8% | NCI-H522 lung 76.4% | A549/ATCC NSCLC 72.8% | 786-0 renal 79.9% | COLO 205 colon 60.6%

C=C1C(=O)O[C@@H]2/C=C(/C)C3=CC(=O)[C@@](C)(C[C@H](OC(=O)/C(C)=C\C)[C@@H]12)O3
active: NCI-H23 lung 6.39% | HOP-92 NSCLC -11.8% | NCI-H522 lung -82.3% | 786-0 renal -56.5% | COLO 205 colon -52.1%
inactive: NCI-H226 lung 34.5% | NCI-H322M lung 89.1% | HOP-62 NSCLC 82.4% | NCI-H460 lung 27.2% | A549/ATCC NSCLC 72.6%

Oc1ccc(CSc2nnc(-c3ccccc3)n2-c2ccccc2)c2cccnc12
active: NCI-H460 lung 1.36% | HOP-92 NSCLC -14.4%
inactive: NCI-H23 lung 18.8% | NCI-H226 lung 19.8% | NCI-H322M lung 18.5% | HOP-62 NSCLC 11.1% | NCI-H522 lung 12.6% | A549/ATCC NSCLC 13% | 786-0 renal 18.7% | COLO 205 colon 61.7%

CCOC(=O)CC(=O)CSC1=NC2C(NN1)N(C)C(=O)N2C (stereo not given)
inactive: NCI-H23 lung 75.5% | NCI-H226 lung 100% | NCI-H322M lung 103% | HOP-62 NSCLC 107% | NCI-H460 lung 105% | HOP-92 NSCLC 88.7% | NCI-H522 lung 72.8% | A549/ATCC NSCLC 102% | 786-0 renal 103% | COLO 205 colon 108%

Oc1ccc(CSc2nnc(-c3ccc(Br)cc3)n2-c2ccccc2)c2cccnc12
inactive: NCI-H23 lung 38.2% | NCI-H226 lung 44.7% | NCI-H322M lung 52.4% | HOP-62 NSCLC 16.1% | HOP-92 NSCLC 31.9% | NCI-H522 lung 28.5% | A549/ATCC NSCLC 26.3% | 786-0 renal 43.2% | COLO 205 colon 99.6%
active: NCI-H460 lung 7.57%
